Compounds without any hit were thinned out: in the full panel of roughly 83,000, 20% have a hit.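 Cells were grown in 96-well plates and exposed to the test compound at a single concentration for 48 hours; results are reported as percent growth, with values below 10 considered active.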
Experiments:
Assay in all cases: NCI-60 one-dose screen, 48 h (100 = growth as untreated, 0 = no growth, -100 = all killed)
NCI-H322M lung = conditions: 10 µM unless noted
HOP-62 NSCLC = conditions: 10 µM unless noted
NCI-H522 lung = conditions: 10 µM unless noted
COLO 205 colon = conditions: 10 µM
K-562 leukemia = conditions: 10 µM unless noted
SNB-75 CNS = conditions: 10 µM unless noted
U251 CNS = conditions: 10 µM unless noted
SK-MEL-2 melanoma = conditions: 10 µM unless noted
EKVX NSCLC = conditions: 10 µM unless noted
ACHN renal = conditions: 10 µM unless noted
SR leukemia = conditions: 10 µM
OVCAR-5 ovarian = conditions: 10 µM unless noted
OVCAR-4 ovarian = conditions: 10 µM unless noted
SK-OV-3 ovarian = conditions: 10 µM unless noted
NCI/ADR-RES ovarian = conditions: 10 µM unless noted
HOP-92 NSCLC = conditions: 10 µM unless noted
A549/ATCC NSCLC = conditions: 10 µM unless noted
IGROV1 ovarian = conditions: 10 µM

Measured: growth

O=C1NC(=O)C(O)(C2(O)C(=O)NC(=O)NC2=O)C(=O)N1
inactive: NCI-H322M lung 132% | HOP-62 NSCLC 97.6% | NCI-H522 lung 94.3% | COLO 205 colon 79.9% | K-562 leukemia 87.9% | SNB-75 CNS 94% | U251 CNS 99.9% | SK-MEL-2 melanoma 77.5% | EKVX NSCLC 110% | ACHN renal 104% | SR leukemia 95.1% | OVCAR-5 ovarian 88.1% | OVCAR-4 ovarian 108% | SK-OV-3 ovarian 111% | NCI/ADR-RES ovarian 92.7%

C/C(=N/OC(=O)N(C)C)c1ccc(Cl)cc1Cl
inactive: HOP-62 NSCLC 98.2% | HOP-92 NSCLC 108% | NCI-H522 lung 83.6% | A549/ATCC NSCLC 97.3% | COLO 205 colon 110% | K-562 leukemia 106% | SNB-75 CNS 79.2% | SK-MEL-2 melanoma 88.8% | ACHN renal 98.7% | SR leukemia 87.2% | OVCAR-5 ovarian 106% | OVCAR-4 ovarian 113% | IGROV1 ovarian 104% | NCI/ADR-RES ovarian 96.7%

CC(C)Nc1ccc(Nc2ccccc2)cc1
inactive: NCI-H322M lung 73.4% | HOP-62 NSCLC 35.3% | NCI-H522 lung 40.8% | A549/ATCC NSCLC 24.1% | COLO 205 colon 43.6% | K-562 leukemia 24.6% | SNB-75 CNS 29.8% | U251 CNS 12.5% | SK-MEL-2 melanoma 80.5% | EKVX NSCLC 29.4% | ACHN renal 30.5% | SR leukemia 51.2% | OVCAR-5 ovarian 65.1% | OVCAR-4 ovarian 28.3% | SK-OV-3 ovarian 27.7% | IGROV1 ovarian 27% | NCI/ADR-RES ovarian 74.8%

OC1(c2ccc(Cl)cc2Cl)c2ccccc2C2=NCCN21 (configuration not stated)
inactive: NCI-H322M lung 98.6% | HOP-62 NSCLC 78.7% | A549/ATCC NSCLC 103% | COLO 205 colon 90.6% | K-562 leukemia 81.1% | SNB-75 CNS 94.2% | U251 CNS 89.5% | SK-MEL-2 melanoma 98.2% | EKVX NSCLC 97.9% | ACHN renal 103% | SR leukemia 80.5% | OVCAR-5 ovarian 94.4% | OVCAR-4 ovarian 105% | SK-OV-3 ovarian 89.5% | IGROV1 ovarian 78.9% | NCI/ADR-RES ovarian 96.3%

CCCCCN(CCCCC)CC(O)c1ccc(C)c(Cl)c1 (configuration not stated)
inactive: NCI-H322M lung 102% | HOP-62 NSCLC 90.1% | NCI-H522 lung 83.5% | A549/ATCC NSCLC 92.7% | COLO 205 colon 91.3% | K-562 leukemia 92.5% | SNB-75 CNS 90.9% | U251 CNS 92.4% | SK-MEL-2 melanoma 101% | EKVX NSCLC 95.2% | SR leukemia 92.4% | OVCAR-5 ovarian 83.8% | OVCAR-4 ovarian 105% | SK-OV-3 ovarian 94.3% | IGROV1 ovarian 92.2%
